Compound activity (PubChem BioAssay)
A selection: hits, their analogues and other compounds. The true share with any hit is near 3.1%.
Tau ThT inhib: qHTS for Inhibitors of Tau Fibril Formation, Thioflavin T Binding. AID 1460, 2008. Potency, µM (highest dose often 57.4 µM), usual class: inhibitors. hit rate 2.1% among 270,000. recombinant tau K18 P301L, heparin-induced fibrillization, ThT fluorescence; also: nearly all actives have a fitted effect of over 55% in size
Target sequence (P10636 561-689 P618L limits assumed): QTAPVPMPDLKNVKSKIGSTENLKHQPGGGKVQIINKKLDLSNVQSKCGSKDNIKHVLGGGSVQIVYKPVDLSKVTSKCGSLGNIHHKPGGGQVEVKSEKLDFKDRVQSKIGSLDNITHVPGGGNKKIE
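Using a mix of unlabeled (15 uM) and Alexa 594-labeled (0.24 uM) tau K18 P301L, heparin-triggered fibrillization over 6 hr at 37 C was scored by ThT fluorescence.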
Tau fibril FP: qHTS for Inhibitors of Tau Fibril Formation, Fluorescence Polarization; Microtubule-associated protein tau (Homo sapiens), P10636; K18 P301L tau heparin fibrillization, Alexa594 FP, 6 h; Potency, µM (highest dose often 57.7 µM), hits mostly inhibitors; hit rate 0.39% among 280,000; AID 1468, 2008; also: nearly all actives have a fitted effect of over 55% in size
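Human tau K18 […] P301L fragment, 15 uM unlabeled plus 0.24 uM Alexa 594-labeled tau (final), with compound and 20 uM heparin in 100 mM sodium acetate pH 7; 6 hr at 37 C, then Alexa 594 FP read.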
TRb SRC2 PPI: qHTS for Inhibitors of the Interaction of Thyroid Hormone Receptor and Steroid Receptor Coregulator 2; hit rate 0.065% among 280,000; Potency, µM (top dose mostly 106 µM), usual class: inhibitors; TRbeta-SRC2 peptide binding, fluorescence polarization; receptor liganded with 1 µM T3; also: nearly all actives have a fitted effect of over 50% in size
Target sequence (P10828 whole entry, looked up): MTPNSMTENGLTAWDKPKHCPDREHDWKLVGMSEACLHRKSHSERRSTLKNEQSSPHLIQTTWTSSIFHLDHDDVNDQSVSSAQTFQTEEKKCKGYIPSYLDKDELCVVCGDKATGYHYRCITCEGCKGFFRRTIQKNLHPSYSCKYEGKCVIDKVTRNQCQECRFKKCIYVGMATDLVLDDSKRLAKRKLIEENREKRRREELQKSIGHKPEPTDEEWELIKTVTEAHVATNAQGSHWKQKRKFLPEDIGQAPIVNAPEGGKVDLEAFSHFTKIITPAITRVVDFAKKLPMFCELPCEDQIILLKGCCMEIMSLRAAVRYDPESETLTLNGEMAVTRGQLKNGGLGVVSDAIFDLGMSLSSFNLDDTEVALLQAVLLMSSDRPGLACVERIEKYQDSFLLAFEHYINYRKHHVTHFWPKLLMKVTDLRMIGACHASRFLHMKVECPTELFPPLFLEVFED
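Assay buffer: 20 mM Tris-HCl, 100 mM NaCl, 10% glycerol, 1 mM EDTA, 0.01% NP-40, 1 mM DTT, 1 uM T3, 5% DMSO; TRb LBD 0.6 uM, Texas Red SRC2 20 nM; FP after 5 hr.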
TexasRed fluor: Total Fluorescence Counterscreen for Inhibitors of the Interaction of Thyroid Hormone Receptor and Steroid Receptor Coregulator 2. TRb/SRC2 Texas Red total fluorescence interference. Potency, µM (series often up to 106 µM). hit rate 0.29% among 280,000; active = well fitted curve in either direction with a large enough effect; inconclusive = small, poorly fitted or top-dose-only effect
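Human TRb ligand-binding domain at 0.6 uM with 20 nM Texas Red SRC2 peptide in Tris buffer containing 1 uM T3 and 5% DMSO, incubated with compound 5 h at ambient temperature. Total fluorescence (555/632 nm) calculated as parallel + 2 × perpendicular.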
Tau fluor counter: Counterscreen qHTS for Inhibitors of Tau Fibril Formation, Fluorescence Polarization; hit rate 0.93% among 280,000; AID 1463, 2008; tau K18 P301L (four-repeat tau fragment) Alexa594 fluorescence, heparin fibrillization; Potency, µM (top dose mostly 57.7 µM); also: nearly all actives have a fitted effect of over 55% in size
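Human K18 P301L tau (15 uM unlabeled plus 0.24 uM Alexa 594-labeled, final) in 100 mM sodium acetate pH 7 was mixed with compound and 20 uM heparin and incubated 6 hr at 37 C.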
Large screens that a line does not name were inactive; [ ] = remark or other dose. Unless noted, calls follow the shape of the dose curve; as a rule, active = well fitted curve in the direction sought with a large enough effect; inconclusive = small, poorly fitted or top-dose-only effect, or another doubt; inactive = no such curve, though single readings can be large; an effect the other way counts as inactive or inconclusive.

CCN1C(=O)C(CC(=O)Nc2ccc(F)cc2)N(CCCN2CCN(c3ccc(F)cc3)CC2)C1=S (stereo unspecified)	Tau ThT inhib inconclusive, Tau fibril FP inconclusive, Tau fluor counter 13µM[quencher]
CC1(C)c2ccccc2N2CC(=O)N(CC(N)=O)C21C (stereo unspecified)	Tau ThT inhib inconclusive, Tau fibril FP inconclusive, TRb SRC2 PPI inconclusive, TexasRed fluor 50.1µM[fluorescent], Tau fluor counter 31.6µM[fluorescent]
Cc1ncc([N+](=O)[O-])n1CC(=O)N/N=C/c1ccc(F)cc1	none
O=C(N/N=C/c1c[nH]c2ccccc12)c1sc2ccccc2c1Cl	Tau ThT inhib inconclusive, Tau fluor counter 8.9µM[quencher]
O=C(CCC1N=C2c3ccccc3N=C(SCc3cccc(F)c3)N2C1=O)NCc1ccc(F)cc1 (stereo unspecified)	none
O=C(O)c1ccc2c(c1)C1C=CCC1C(c1ccncc1)N2 (stereo unspecified)	Tau ThT inhib 25.1µM, Tau fibril FP inconclusive, Tau fluor counter inconclusive
Cc1cccnc1NC(=S)NC(=O)/C=C/c1ccco1	Tau ThT inhib 28µM, Tau fibril FP inconclusive, TexasRed fluor inconclusive
CN1CCc2c(sc3c2C(=O)NC(c2ccccn2)N3)C1 (stereo unspecified)	Tau fibril FP inconclusive, TRb SRC2 PPI 10µM, TexasRed fluor 44.7µM[fluorescent]
Cc1cc(N)ccc1N1CCCC1	Tau ThT inhib 7.1µM, Tau fibril FP 13µM, TRb SRC2 PPI 40µM, TexasRed fluor 45µM[fluorescent], Tau fluor counter inconclusive
S=C(NCCc1ccccc1)Nc1ccc(Nc2ccccc2)cc1	Tau ThT inhib inconclusive, Tau fibril FP inconclusive, Tau fluor counter 15.8µM[quencher]
O=c1c(-c2cc(O)c(O)c(O)c2)coc2cc(O)c(O)c(O)c12	Tau ThT inhib 3.55µM, Tau fibril FP 7.08µM, Tau fluor counter inconclusive
CCOC(=O)CNC(=O)N1CCCN(S(=O)(=O)c2ccc3c(ccn3CC)c2)CC1	none
COc1ccc(Nc2sc(C(=O)Nc3cccc(Cl)c3)c(N)c2C(=O)Nc2ccccc2OC)cc1	Tau ThT inhib inconclusive, Tau fluor counter 11µM[quencher]
CCC(=O)N1CCc2cc(Br)cc(S(=O)(=O)N3CCCC(C(=O)N(C)c4ccc(Br)cc4)C3)c21 (stereo unspecified)	TexasRed fluor 178µM[quencher]
Cc1cccc(C(=O)Nc2ccccc2C(=O)OCc2cc(=O)n3nc(C4CC4)sc3n2)c1	none
COC(=O)c1ccc(COn2nnc3ccccc32)cc1	none
O=C(NC1(C(F)(F)F)C(=O)Nc2c1c(=O)[nH]c(=O)n2CCc1ccccc1)c1ccc(Cl)cc1 (stereo unspecified)	none
COc1ccc(-c2cc(=O)[nH]c(=O)[nH]2)cc1	none
COc1cc(/C=C2\SC(=S)N(Nc3ncc(C(F)(F)F)cc3Cl)C2=O)ccc1O	Tau ThT inhib 16µM, TRb SRC2 PPI inconclusive, Tau fluor counter 14µM[quencher]
Cc1cc(C)c2nc3sc(C(=O)N4CCOCC4)c(N)c3cc2c1	Tau ThT inhib inconclusive, Tau fluor counter inconclusive
CC(C)C(=O)O/N=C(\N)c1ccc(Oc2ccc(Cl)cc2)c([N+](=O)[O-])c1	none (no result: Tau ThT inhib)
CCn1c(SCC(=O)N/N=C(\C)c2ccco2)nnc1-c1ccccc1	none
CC(C)(C)c1ccc(CSc2nc3c(c(=O)[nH]2)CCCC3)cc1	Tau fibril FP inconclusive
O=C(/C=C/c1ccc(O)c(O)c1)OC(Cc1ccc(O)c(O)c1)C(=O)O (stereo unspecified)	Tau fluor counter inconclusive
O=C1CSC2=NCN(c3ccc4c(c3)OCO4)CN12	Tau ThT inhib inconclusive
CC1=NN(c2ccc(C(=O)OC(C)C)cc2)C(=O)/C1=C\C=C\c1ccco1	none
Cc1ccc(-c2nn(-c3ccccc3)cc2/C=C2\SC(=S)N(CC(=O)O)C2=O)cc1	Tau ThT inhib 17.8µM
COC(=O)c1c(NC(=O)CN2CCC3(O)CCCCC3C2c2ccc(OC)cc2OC)sc(C)c1C (stereo unspecified)	TRb SRC2 PPI inconclusive, TexasRed fluor 100µM[quencher]
CCOC(=O)N1CCc2c(sc3c2C(=O)NC(c2ccc(C(=O)OC)cc2)N3)C1 (stereo unspecified)	Tau ThT inhib inconclusive
CN1C(=O)Cc2cc(S(=O)(=O)NCc3cccs3)ccc21	none
COc1cc(OC)c(NC(=O)Cn2c(=O)oc3cc(S(=O)(=O)N4CCCC4)ccc32)cc1Cl	none
NS(=O)(=O)c1ccc(Nc2ccc([N+](=O)[O-])c3nonc23)cc1	Tau ThT inhib 16µM
Cc1cc(N=Nc2ccccc2C(=O)O)c(C)c(C)c1O	Tau ThT inhib 0.891µM, TexasRed fluor inconclusive, Tau fluor counter inconclusive
CC(=O)c1ccc(NC(=O)Cn2c3ncccc3c(=O)n2-c2ccc(C)cc2)cc1	Tau fibril FP inconclusive, TRb SRC2 PPI inconclusive, TexasRed fluor 89.1µM[quencher], Tau fluor counter inconclusive
O=C(O)C(Cc1ccccc1)N1C(=O)/C(=C/c2cccc3ccccc23)SC1=S (stereo unspecified)	Tau ThT inhib 20µM
CCCOC(=O)c1cccc(NC(=O)CSc2nnc3cc(C)c4ccccc4n23)c1	TexasRed fluor 2.8µM[quencher]
COc1ccc(C(=O)/C=C/c2ccccc2)c(O)c1	Tau ThT inhib inconclusive
CC(=O)CSc1nc2cc3c(cc2cc1C#N)OCCO3	Tau ThT inhib 1.6µM, Tau fluor counter inconclusive
Cc1cccc(NS(=O)(=O)c2cc(NC(=O)CC(=O)c3ccc([N+](=O)[O-])cc3)ccc2C)c1	Tau ThT inhib inconclusive, Tau fluor counter 7.9µM[quencher]
C=CSc1sc(Cl)c(N2CCOCC2)c1[N+](=O)[O-]	Tau ThT inhib 14µM, Tau fluor counter inconclusive
COc1ccc(NC(=S)Nc2cccc([N+](=O)[O-])c2)cc1	none
CC1CC(C)(C)NC(=S)N1CCC(=O)NCc1ccc(Cl)cc1 (stereo unspecified)	none
CCn1c2ccccc2c2cc(/C=N/NC(=O)c3ccc(O)cc3)ccc21	Tau ThT inhib inconclusive, Tau fibril FP inconclusive, Tau fluor counter 10µM[quencher]
O=C(Nc1ccc(N2CCOCC2)cc1)C1CC(=O)N(c2ccc(Cl)cc2)C1 (stereo unspecified)	Tau ThT inhib inconclusive
CC(C)OCCCn1c(SCC(=O)Nc2ccc(F)cc2)nc2c(sc3ccccc32)c1=O	none
NS(=O)(=O)c1ccc(Nc2ccccc2)c([N+](=O)[O-])c1	Tau ThT inhib inconclusive
CNc1nc2c(Cl)cc(Cl)cc2s1	none
Cc1nc(NCC2CCCO2)c2nnn(Cc3c(F)cccc3Cl)c2n1 (stereo unspecified)	none
Cc1ccc2nc(C)c(C(=O)N/N=C/c3ccc(N4CCOCC4)cc3)cc2c1	Tau ThT inhib inconclusive
